Out of some 2,400 compounds screened, fewer than 10 were called active. No rule for the calls is given here. Only a sample is shown.
target: Rac GTPase-activating protein 1 (Homo sapiens) (UniProt Q9H0H5); assay: inhibition of MgcRacGAP-stimulated Rac1 GTP hydrolysis – biochemical, inorganic phosphate detection, orthogonal assay, confirmation (AID 652142); details: MgcRacGAP/Rac1F28L GTP hydrolysis, Biomol green phosphate; stronger effect = higher value
Sequence (Q9H0H5 whole entry, looked up): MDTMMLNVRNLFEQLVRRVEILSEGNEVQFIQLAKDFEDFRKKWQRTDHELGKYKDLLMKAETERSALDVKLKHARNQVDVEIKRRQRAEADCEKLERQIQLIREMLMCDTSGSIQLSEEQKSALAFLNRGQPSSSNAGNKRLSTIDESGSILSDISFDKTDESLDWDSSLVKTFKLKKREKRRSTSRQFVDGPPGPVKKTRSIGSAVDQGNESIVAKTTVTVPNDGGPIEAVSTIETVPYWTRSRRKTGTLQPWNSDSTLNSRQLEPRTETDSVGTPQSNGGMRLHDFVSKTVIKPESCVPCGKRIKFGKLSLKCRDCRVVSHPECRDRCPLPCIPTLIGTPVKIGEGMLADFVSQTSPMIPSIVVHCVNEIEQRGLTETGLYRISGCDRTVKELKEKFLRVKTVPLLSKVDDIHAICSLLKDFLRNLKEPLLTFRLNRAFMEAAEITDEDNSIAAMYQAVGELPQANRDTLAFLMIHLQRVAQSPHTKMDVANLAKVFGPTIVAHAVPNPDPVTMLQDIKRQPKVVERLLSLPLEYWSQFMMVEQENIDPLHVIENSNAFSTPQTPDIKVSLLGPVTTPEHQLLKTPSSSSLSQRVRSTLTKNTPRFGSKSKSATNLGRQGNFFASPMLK

inhibition, inactive:
C/C(=N\Nc1ccc(S(=O)(=O)N2CCCCC2)cn1)c1ccc(O)cc1 27.3%
COc1ccccc1N=NNc1ccccc1OC 28.7%
CC(C)(C)N1C(=O)c2ccc(C(=O)Nc3ccc(O)cc3)cc2C1=O 24.3%
Cn1c(-c2ccc3c(c2)OCO3)cnc1NCc1ccccc1Cl 27.7%
COc1cccc(Nc2nc(-c3ccc(O)cc3)cs2)c1 31.8%
C=CCn1c(=O)/c(=C/c2ccc(O)cc2)s/c1=C(/C#N)c1nnc2n1CCCCC2 18.2%
COc1ccc(CNc2ncc(-c3ccc(F)cc3)n2C)c2ccccc12 17.2%
CCOC(=O)/C(C#N)=C\c1c(OCC)n(CC)c2ccccc12 19.7%
Cc1cccc(C)c1OCCCCN1CCNCC1 32%
CC1(C)OC(=O)C(=NNc2ccc(O)cc2)C(=O)O1 20.7%
CCN(CC)S(=O)(=O)c1cccc(NC(=O)CNC2CCCCCC2)c1 31%
C#CCOCCOCCOCCNc1nc(N2CCN(C(=O)[C@H](CCCCN)n3cc([C@@H](N)CC(C)C)nn3)CC2)nc(N2CCN(C(=O)[C@H](CCCCN)n3cc([C@@H](N)CC(C)C)nn3)CC2)n1 39.7%
COc1cc(/C=C2\SC(=Nc3c(C)n(C)n(-c4ccccc4)c3=O)NC2=O)ccc1O 22.8%
Nc1ccc2nc(-c3ccccc3)[nH]c2c1 26.8%
Oc1ccc(Cl)cc1C=Nc1ccc2c3c(cccc13)CC2 29.6%
Nc1ccc(-c2nc3ccc(N)cc3s2)cc1 22.9%
COc1cc2[nH]c(=S)nc(NCCc3ccc(S(N)(=O)=O)cc3)c2cc1OC 17.7%
Cc1c(O)ccc(/C(Cc2ccc3ccccc3n2)=N\O)c1O 25.3%
Oc1ccc(/C=N/Nc2cc(N3CCOCC3)nc(N3CCOCC3)n2)cc1O 7.37%
Cc1ccccc1-c1ccc(Nc2ccc(N3CCOCC3)cc2)nn1 33.6%
CC1=NN(c2ccccc2)C(=O)/C1=C/C=C/C=C/N(C)C 21.7%
Cc1ccc(C2C=NN(c3ccccc3)C2=O)cc1 (stereo not given) -3.99%
S=c1[nH]c2ccccc2n2c(=S)[nH]nc12 23.8%
O=C1CCCC/C1=C\Nc1ccc(O)cc1 30.3%
O=C(Nc1ccccc1C(=O)N/N=C/c1ccc(O)cc1)c1ccccc1 25.8%
Cc1ccc(Nc2n[nH]c(=S)s2)cc1 23.2%
C#CCOCCOCCOCCNc1nc(N2CCN(C(=O)[C@H](CCCCN)n3cc([C@@H](N)C(C)CC)nn3)CC2)nc(N2CCN(C(=O)[C@H](Cc3cc4ccccc4[nH]3)n3cc([C@@H](N)C(C)CC)nn3)CC2)n1 (stereo not given in full) 54.2%
Fc1ccc(CNc2ccc(N3CCN(Cc4ccccc4)CC3)cc2)cc1 7.97%
Cc1cc(SCC(=O)c2ccc(O)c(O)c2)nc2ccccc12 5.6%
COc1ccc(NC(=O)n2ncc3cc(Cl)ccc32)cc1OC 23.6%
COc1ccc(C(CNC(=O)c2cc3ccccc3cc2O)N2CCOCC2)cc1 (stereo not given) 18%
CC1CCCCN1Cc1c(O)ccc2c(=O)c(-c3nc4ccccc4s3)c(N)oc12 (stereo not given) 30.4%
CCN(CC)CCCC(C)NC(=O)c1c(NC(=O)c2ccccc2)sc2c1CCCC2 (stereo not given) 24.9%
CN(C)CCCN1c2ccc(O)cc2Sc2ccc(Cl)cc21 30.1%
COc1cc(/C=N/NC(=O)c2cccc(NC(=O)c3ccccc3C)c2)ccc1O 19.3%
C/C(=N\NC(=O)c1ccc(O)cc1)c1ccc2c(c1)Nc1ccccc1S2 28.2%
CCOc1cc(CNc2ccc(N3CCCCC3)cc2)cc(Br)c1OCC(=O)NC(C)(C)C 35.1%
Cc1cc(NS(=O)(=O)c2ccc(Nc3nc(-c4ccc(O)cc4)cs3)cc2)no1 23.8%
COC(=O)c1ccc(NC(=S)Nc2ccc(O)cc2)cc1 34.6%
C[C@H]1CCC/C=C/[C@@H]2C[C@H](O)C[C@H]2[C@H](O)[C@H](S(=O)c2ccc(O)cc2)CC(=O)O1 (stereo not given in full) 47.3%
Cc1[nH]nc(-c2ccc(O)c(C)c2O)c1-c1cnn(-c2ccccc2)c1 36.4%
Cn1c(=O)c2c([nH]c(=S)n2CCCc2ccccc2)n(C)c1=O 26.4%
Oc1ccc(N=Nc2ccccc2)cc1 8.73%
O=C1C=C(Nc2ccc(O)cc2)C(=O)c2ccccc21 25.1%
COc1cc(/C=N/Nc2nn3cnnc3c3ccccc23)ccc1O 26.4%
C/C(CC(=O)Nc1ccc(N(C)C)cc1)=N\NC(=O)c1ccc([N+](=O)[O-])cc1Cl 26.5%
COc1cc(/C=N/n2c(C3CCCCC3)n[nH]c2=S)ccc1O 27.2%
Cc1ccc(NC(=O)CN2CCN(C)CC2)cc1Br 26.9%
CCCCn1c(SCC(=O)c2ccc(O)c(O)c2)nc2ccsc2c1=O 27.5%
CCOC(=O)c1[nH]c2ccc(F)cc2c1NC(=O)c1ccccc1C(=O)O 22.6%
Cc1ccc(/C=N/Nc2ccc(Cl)c(C(=O)O)c2)s1 6.67%
O=C(c1cccnc1)N1CCN(Cc2cccc(Br)c2)CC1 26.8%
COc1ccc(N=C2NC(=O)/C(=C/c3ccc(O)c(OC)c3)S2)cc1 19.7%
Oc1ccc(-c2csc(-c3cccnc3)n2)c(O)c1 14.8%
Cc1nc(N)sc1-c1ccccc1 20.1%
COc1ccc(NC(=O)c2cc3ccc(O)cc3o/c2=N\O)cc1 17.5%
COc1cc(/C=N/NC(=S)Nc2cccc(S(=O)(=O)N(C)C)c2)ccc1O 20.1%
O=C(Nc1n[nH]c(=S)s1)c1ccco1 29.1%
CCc1nc(Nc2ccc(O)cc2)c2oc3ccccc3c2n1 27.8%
CCCCCC(=O)Nc1cc(S(=O)(=O)O)cc2cc(S(=O)(=O)O)cc(O)c12 64.8%

Reference: PubChem BioAssay AID652142 (Molecular Libraries Program, Specialized Chemistry Center, …, 2013)
